Consider 219 sequences from PMC6212790, “How bacterial xenogeneic silencer rok distinguishes foreign from self DNA in its resident genome”.

Over roughly 33,000 sequences, “e-score” has its median near -0.038; the highest 2% begin near 0.33. Only a selection was taken, and the highest values are over-represented in it overall.

The experiment addresses T1, GST-Rok-C97-191 (Bacillus subtilis subsp. subtilis str. …, UniProt O34857 97-191).
T1 sequence: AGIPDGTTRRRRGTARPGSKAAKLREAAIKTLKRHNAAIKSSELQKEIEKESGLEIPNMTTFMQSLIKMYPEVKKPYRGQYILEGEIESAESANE
In words: protein binding microarray; Rok is a gene silencer of Bacillus subtilis; high values mean tight binding. The following applies: protein: recombinant; tags: GST (pTH5325, pDEST15-Magic modified); dsDNA, one strand shown. A digest of the protocol: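 Each has a 25-mer constant primer and a 35-mer variable part from a de Bruijn sequence of order 10, covering every non-palindromic 8-mer at least 32 times (palindromic 16). Preference for each 8-mer is given as a rank-based, unitless enrichment score (E-score). Its range runs from 0.5 (most favored) to −0.5 (most disfavored).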
Turning to CAATCTAG, the binding signal was 0.206 E-score.
The result for CAGTATAA reads 0.213 E-score.
With AATTTACT the figure was 0.416 E-score; with GTATATAC, 0.43 E-score.
With GCCGCAAC the figure was -0.128 E-score.
Regarding CTACTAAC, the binding signal was 0.223 E-score.
The result for CTCGGGAC reads -0.0122 E-score; that for ATATATCC, 0.268 E-score.
With AGGTAGAG, the binding signal amounted to 0.118 E-score.
With ATTACTCG the figure was 0.198 E-score; with CAATAGTC, 0.0177 E-score; with CATGAATG, -0.00652 E-score.
For AAAATATT, the binding signal is 0.327 E-score.
The result for GCTGTTTA reads 0.0646 E-score.
The result for CATCTACC reads 0.222 E-score; that for CGTAATTA, 0.318 E-score; that for AGCGGGAG, -0.145 E-score.
The result for GGACGTCC reads -0.0863 E-score; that for GTAGTGCA, 0.015 E-score; that for TGGAGGAA, -0.00731 E-score.
For GCTACTAA, the binding signal is 0.229 E-score.
With ATCGCCGC the figure was -0.0266 E-score; with AATACACA, 0.173 E-score.
With ATATCTAC the figure was 0.377 E-score; with ACAAGCAC, 0.019 E-score; with AATACAGG, -0.0587 E-score.
The result for CTGTATAA reads 0.215 E-score; that for ATTTAGTG, 0.0465 E-score.
On to CGTATATA, for which the binding signal was 0.258 E-score.
The result for ATGTATAG reads 0.264 E-score.
The result for GGTTATTA reads 0.0524 E-score.
The result for AAAAACTC reads 0.113 E-score; that for ACCTTGGC, -0.158 E-score.
For the sequence AAAATATG, the binding signal is 0.271 E-score.
The result for AGATATCC reads 0.00982 E-score; that for ACCAGGCG, -0.1 E-score.
The result for AAAGATAA reads 0.33 E-score; that for AGCCGTTA, 0.0336 E-score.
The result for TATATACA reads 0.402 E-score.
AGATTCTC: the binding signal stood at 0.00255 E-score.
With AGAAAATA, the binding signal worked out at 0.342 E-score.
The result for CGTCAACC reads -0.182 E-score; that for AATACTAG, 0.34 E-score; that for ATAGAAAA, 0.267 E-score.
Take ACTATGGA: the binding signal is 0.0778 E-score.
With ACAATATG the figure was 0.146 E-score; with GAAACTAA, 0.313 E-score.
Consider AAATGCCC, for which the binding signal was found to be 0.00515 E-score.
Turning to GGGAGCAC, the binding signal is -0.183 E-score.
The result for CAGGGCTA reads -0.0484 E-score; that for AGCTACCT, 0.209 E-score.
With AAGAATCT the figure was 0.0962 E-score.
With CCAGTTCG the figure was -0.177 E-score; with AATGTACA, 0.34 E-score.
In the case of ACCTATTC, the binding signal was 0.0409 E-score.
The result for ACTAGTTA reads 0.448 E-score; that for TACATGTA, 0.417 E-score; that for AATGTACC, 0.373 E-score.
With CAGTATTA the figure was 0.188 E-score; with ACTAATTG, 0.189 E-score; with ACGTGGCG, -0.166 E-score.
With AAGTGGTA the figure was 0.385 E-score; with GCATACTA, 0.241 E-score; with AACAGAGG, -0.0648 E-score.
CGTAATAG: the binding signal was determined as 0.247 E-score.
As to GACTACTC, the binding signal was 0.127 E-score.
The result for CCTTAGGA reads 0.047 E-score; that for TATCAATA, 0.331 E-score.
The result for AAGTACTC reads 0.146 E-score; that for CAGGAGCA, -0.151 E-score; that for AAGGCAGC, 0.0072 E-score.
The result for GCTCGTAA reads 0.0484 E-score; that for AAGAAGTG, 0.201 E-score; that for CGGCGGTA, 0.123 E-score.
Consider AGTAGAAG, for which the binding signal was determined as 0.276 E-score.
With AACTACTG the figure was 0.424 E-score.
With AAGTACAC the figure was 0.275 E-score; with ATACTACA, 0.388 E-score.
The result for GCTTTCTA reads 0.319 E-score; that for ACTGGGCT, -0.135 E-score; that for ATCTGTAC, 0.0594 E-score.
Take GTTAAAAC: the binding signal was 0.0593 E-score.
Regarding GTAAGATA, the binding signal came out at 0.229 E-score.
The result for GATTACCA reads 0.14 E-score; that for AATATACT, 0.367 E-score.
As for GGCTACTA, the binding signal was determined as 0.0153 E-score.
For ATTCACTA, the binding signal is 0.174 E-score.
With GAGTTTCA the figure was -0.0326 E-score; with CGGAGAAC, 0.0827 E-score.
The result for TAGAATCA reads 0.222 E-score; that for CGCACTGC, 0.0347 E-score; that for CAACTATC, 0.156 E-score.
The result for CAGAAACG reads -0.0943 E-score; that for TCATACCA, 0.0725 E-score.
For the sequence GTGTACAA, the binding signal amounted to 0.213 E-score.
As for AAAGGTAG, the binding signal is 0.316 E-score.
Turning to AGTAATTA, the binding signal worked out at 0.376 E-score.
Take CGAGTTTC: the binding signal is 0.049 E-score.
For ACCTGGCA, the binding signal turned out to be -0.0345 E-score.
As to GCTAGTAC, the binding signal was 0.184 E-score.
With GAGAAATC the figure was 0.0248 E-score.
With AGTAGAGA the figure was 0.206 E-score; with AGAGTAGG, -0.15 E-score.
With GGCTTGAA the figure was -0.105 E-score; with AATTATAA, 0.274 E-score.
With GCCATTGA, the binding signal amounted to -0.0503 E-score.
With CAAACTAA the figure was 0.374 E-score; with ATGTAGGA, 0.201 E-score.
In the case of GAAATCTA, the binding signal worked out at 0.383 E-score.
The result for GTTACAGA reads 0.21 E-score; that for GTTATGCA, 0.256 E-score.
With AAAACTAG the figure was 0.364 E-score; with AATGTCGT, -0.087 E-score.
The result for AAACTATC reads 0.36 E-score; that for GAGTATTA, 0.187 E-score; that for CACATGTA, 0.162 E-score.
Turning to CATAATAG, the binding signal was 0.136 E-score.
With CGACTATC the figure was -0.0118 E-score.
With AATAATAC the figure was 0.335 E-score; with CCTTCTCC, -0.165 E-score; with AAAACTGT, 0.0809 E-score.
For CGGTAGTC, the binding signal came to 0.174 E-score.
Regarding AATGACAT, the binding signal stood at 0.115 E-score.
The result for AAAATATC reads 0.186 E-score; that for CGAAAATA, 0.204 E-score; that for GTATAGAA, 0.278 E-score.
With CTAGCTAG the figure was 0.294 E-score.
Consider TCGCCCAA, for which the binding signal amounted to -0.12 E-score.
The result for GAAAAATA reads 0.273 E-score.
The result for GAATTATC reads 0.23 E-score; that for AGATAGAA, 0.308 E-score; that for CTCTTTCC, -0.0674 E-score.
With AACTACTC the figure was 0.363 E-score; with ATAGTATC, 0.278 E-score; with AAATAGAG, -0.0395 E-score.
On to ATCCAGCG, for which the binding signal was found to be -0.106 E-score.
On to GAAAACTA, for which the binding signal came to 0.336 E-score.
The result for GACCCAAC reads -0.142 E-score.
The result for ACGGTAGT reads 0.408 E-score; that for AATTACAT, 0.339 E-score.
The result for CCTAATAC reads 0.14 E-score.
GTAACTAC: the binding signal was 0.417 E-score.
The result for GGGTAGAA reads 0.384 E-score; that for TAATTCAA, 0.168 E-score.
As for CAACTAGA, the binding signal was 0.255 E-score.
The result for TACTAGAA reads 0.348 E-score; that for ACACTACA, 0.294 E-score.
GCCGGACA: the binding signal is 0.0879 E-score.
With ATATAGAT the figure was 0.399 E-score; with GTACTACA, 0.296 E-score.
For ACTACTGC, the binding signal stood at 0.113 E-score.
ACAAGTCT: the binding signal is -0.182 E-score.
With GTCAGGAC the figure was -0.147 E-score; with CCAAACCA, -0.102 E-score.
With CGTAGTAC the figure was 0.186 E-score; with ATCTACAC, 0.273 E-score; with ATTTGGAA, 0.102 E-score.
With ATACTCTC the figure was 0.0157 E-score.
For the sequence GAATGGTA, the binding signal is 0.39 E-score.
As to TACTAGGA, the binding signal was found to be 0.115 E-score.
With GCTGCTAC the figure was 0.0824 E-score; with TATAGTGA, 0.199 E-score.
Turning to GTATTCGA, the binding signal was 0.15 E-score.
With ATATTGTG the figure was 0.214 E-score; with GGCTAGAA, -0.162 E-score; with CCCAGCAG, -0.112 E-score.
The result for ACAAACTA reads 0.382 E-score; that for ATAGTATG, 0.316 E-score; that for ACTAAACC, -0.0801 E-score.
With ACGGGTAG, the binding signal amounted to 0.0714 E-score.
With ATTATACA the figure was 0.333 E-score; with GACTTGGC, -0.0709 E-score; with CGCCAGCG, -0.123 E-score.
Regarding TACTAGTA, the binding signal was determined as 0.433 E-score.
The result for CACGATCA reads -0.0988 E-score.
With ATGGTAGA the figure was 0.448 E-score.
In the case of ATGAACTC, the binding signal stood at -0.191 E-score.
For AAATACGT, the binding signal is 0.343 E-score.
With CGATAGAA the figure was 0.359 E-score.
The result for GGATGAAC reads 0.0137 E-score; that for AACTAGGG, -0.0014 E-score; that for AAGATATG, 0.117 E-score.
The result for CTGCTACC reads -0.0872 E-score; that for AGTATACA, 0.178 E-score.
For ATAGTTAG, the binding signal was 0.35 E-score.
With ACCGCTAA, the binding signal is 0.13 E-score.
The result for CAACTACC reads 0.271 E-score.
In the case of ATTATACG, the binding signal came to 0.388 E-score.
The result for GTCACAAA reads 0.0798 E-score.
With GAGGCTGA the figure was -0.165 E-score; with AAGAGAGC, -0.136 E-score.
The result for AATGTAAC reads 0.166 E-score.
Take ATGGTATA: the binding signal was 0.353 E-score.
With TCTACCCA the figure was 0.234 E-score; with ACTAGTAA, 0.423 E-score; with AAACTAGT, 0.445 E-score.
With AGAGTGCG the figure was -0.139 E-score; with GTTAATTA, 0.19 E-score; with CCATCAGA, -0.0159 E-score.
With CTAGTCGA the figure was 0.131 E-score; with ACGGAAGG, -0.162 E-score; with ATTATATG, 0.223 E-score.
For ACCCGCAA, the binding signal turned out to be -0.0817 E-score.
The result for CATATCTA reads 0.34 E-score.
With AAGCACAA the figure was 0.035 E-score; with TAACTAGA, 0.247 E-score; with AGACTACC, 0.268 E-score.
With CTGTACAA the figure was 0.0696 E-score; with AGTAGTAC, 0.356 E-score.
Turning to GAAAGAAC, the binding signal was 0.0785 E-score.
The result for ATATACTC reads 0.293 E-score.
With AACCTAAA the figure was 0.0757 E-score.
The result for ATATAGAG reads 0.165 E-score; that for ACTACGAT, 0.362 E-score; that for GAGAAATA, 0.345 E-score.
Take CCTAAATC: the binding signal is -0.11 E-score.
With CTAGATTC the figure was 0.166 E-score; with TAAACGCA, -0.0161 E-score; with CAGCCCAG, -0.136 E-score.
